From PubChem BioAssay AID1347077 (National Center for Advancing Translational Sciences (NCATS), 2019)
The campaign covered roughly 44,000 compounds. Fewer than 10 were called active. Calls follow the shape of the dose curve; as a rule, active = well fitted activation curve with a large enough effect; inconclusive = small, poorly fitted or top-dose-only effect, or another doubt; inactive = no such curve, though single readings can be large or run the other way. Only a sample is shown.

biological target: Beta-2 adrenergic receptor (Homo sapiens) (UniProt P07550); experiment: qHTS assay of beta-arrestin-biased ligands of beta2-adrenergic receptor: NCGC Sytravon Library Screen; conditions: HTLA Tango cells, beta-arrestin recruitment, luciferase luminescence, 18 h; series mostly up to 46.1 µM
From the text: The concept of biased agonism is an emerging concept of molecular pharmacology which proposes that seven transmembrane receptors (7TMRs) or G protein-coupled receptors (GPCRs), exist in multiple signaling conformations and complexes and that ligands (either agonists or antagonists) can induce signaling biased responses for distinct signal transduction cascades. […] Furthermore, accumulating evidence over the last decade has drawn attention to a novel function of beta-arrestins as signal transducers that scaffold various signaling molecules upon activation of 7TMRs. […] This beta-arrestin-biased signaling presumably leads to distinct physiological outcomes from those by G protein activation. Additionally, the active receptor conformations which prefer on this beta-arrestin signaling are likely different from those activating G protein signaling. […] The goal of this screening project will be to discover and optimize novel beta-arrestin-biased ligands for beta2-AR signaling. A luminescent cell-based assay for beta2-AR-mediated agonism, known as the Tango assay, has been validated in which ligand binding of a recombinant beta2-AR and subsequent recruitment of a recombinant beta-arrestin lead to the release of the transcriptional activator tTA, which upregulates transcription of a tTA-responsive luciferase gene. […] Compounds from the NCGC Sytravon Library collection were screened as a concentration-titration series that ranged from 46 microM to 0.6 nM. NIH Molecular Libraries Probe Production Network [MLPCN] NIH Chemical Genomics Center [NCGC] MLPCN Grant: Fast-track/HHSN271700800025C PI: Bryan Roth and Bob Lefkowitz
Tango cells were dispensed into white, solid, tissue-culture-treated 1536-well plates at 1500 cells/well in DMEM, containing 1% fetal bovine serum (FBS). Then, 23 nL of compounds or DMSO were delivered to each well using a pin tool. Plates were incubated at 37 degrees C, 5% CO2 for 18 hr. Then 2.5 uL luminescent substrate mix (in-house prepared: 150 mM Tris-Cl, pH 7.6, 3 mM MgCl2, 1% Triton X-100, 5 mM DTT, 0.5 mM CoA, 0.15 mM ATP, 0.44 mM D-luciferin, final concentrations) was added to each well. Plates were then incubated for 15 minutes at room temperature, and subsequently measured on a ViewLux plate reader for luminescent signal using a clear filter with a 10 second exposure and 2x binning. The %Activity was determined from the corrected luminescence values. […] Concentration-response curves were fitted to the signals arising from the resulting luminescence. The concentration-effect curves were then classified based on curve quality (r2), response magnitude and degree of measured activity, and compounds were subsequently categorized based on their curve class.

Chain of Beta-2 adrenergic receptor (Homo sapiens) (P07550 whole entry, looked up): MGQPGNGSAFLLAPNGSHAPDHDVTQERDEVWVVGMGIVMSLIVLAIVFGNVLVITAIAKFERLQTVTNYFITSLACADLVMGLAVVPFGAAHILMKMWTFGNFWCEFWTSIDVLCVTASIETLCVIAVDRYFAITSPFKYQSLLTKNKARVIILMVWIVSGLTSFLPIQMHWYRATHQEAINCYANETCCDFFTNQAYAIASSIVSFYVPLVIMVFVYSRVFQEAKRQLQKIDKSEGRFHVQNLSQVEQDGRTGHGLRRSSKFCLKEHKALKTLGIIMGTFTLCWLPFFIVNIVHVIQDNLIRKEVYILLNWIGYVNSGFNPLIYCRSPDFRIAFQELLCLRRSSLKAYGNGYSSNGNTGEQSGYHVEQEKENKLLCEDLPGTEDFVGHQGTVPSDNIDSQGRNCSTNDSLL

outcome, inactive:
OCc1cnc(SCc2ccc(F)cc2)n1Cc1ccc(F)cc1, CCOc1cc2[nH]c(=O)n(Cc3ccc(C(=O)NCCN(CC)CC)cc3)c(=O)c2cc1OCC, COc1ccc(Nc2ncc3c(n2)CCN(C(=O)OC(C)(C)C)C3)cc1, CCOC(=O)CNC(=O)c1cc2c(=O)n3cccc(C)c3nc2s1, COC(=O)c1ccc(NC(=O)CCc2c(C)nn(-c3ccc(N4CCCC4)nn3)c2C)cc1, CC(=O)N1CCCc2cc(S(=O)(=O)N3CCC(C(=O)NCc4ccc(C)cc4)CC3)ccc21, O=C1CC(c2ccc(F)cc2F)c2cc3c(cc2N1)OCO3 (configuration not stated), COc1cccc(NC(=O)CSc2cc(=O)n(C)c3ccc(Cl)cc23)c1, CC(=O)c1cccc(NC(=O)c2nc(-c3ccccc3)n(-c3cccc(C)c3)n2)c1, O=C(Nc1ccc2nc(SCC(=O)N3CCCc4ccccc43)sc2c1)c1ccc(Cl)cc1, COc1ccc(NC(=O)c2cc3cc(C)ccc3n2C)cc1, CCc1ccc(NC(=O)CN2CCSc3ccc(S(=O)(=O)N4CCCC4)cc32)cc1, O=c1cc2nc(-c3ccccc3)nc(SCCOc3ccc(Cl)cc3)n2[nH]1, CCc1ccc(Sc2cc(C(=O)NCCCOC(C)C)c3ccccc3n2)cc1, Cn1c(=O)c2c(nc(NCCc3ccccc3)n2Cc2ccccc2Br)n(C)c1=O, O=C(CSc1ncc(S(=O)(=O)c2ccc(Br)cc2)c(=O)[nH]1)Nc1ccc2c(c1)OCCO2, CCN1CCN(c2cc(C)c3cc(NC(=O)c4cc(Cl)ccc4OC)ccc3n2)CC1, Cc1cccc(-n2c(=O)c3c(c4cc(C)ccc4n3C)n(CC(=O)Nc3ccccc3Cl)c2=O)c1, CCc1ccccc1NC(=O)CSc1nc(C)c(C(=O)Nc2ccccc2)c(-c2ccc(Cl)cc2)c1C#N, O=C(NCc1ccccc1Cl)C1=Cc2cc(Br)ccc2OC1, COC(=O)C1=C(c2ccccc2)c2ccccc2S(=O)(=O)N1CC(=O)Nc1ccccc1C(F)(F)F, Cc1ccc2cccc(NC(=O)c3cccc4ccccc34)c2n1, CC(C)OCCCn1c(SCC(=O)c2ccccc2)nc2c(sc3ccccc32)c1=O, CCC(C)Nc1oc(-c2ccc(COc3ccc(Cl)cc3)o2)nc1C#N (configuration not stated), Cc1ccc(NC(=O)c2nc(S(=O)(=O)Cc3cccc(C)c3)ncc2Cl)cc1, COc1ccc(C2C(=O)N(C3CCCCCC3)CC(=O)N2CCc2ccc(Cl)cc2)cc1OC (configuration not stated), CCOC(=O)c1cnc2c(C)cc(Cl)cc2c1NCCc1ccc(OC)c(OC)c1, Cc1cccc(CC(=O)Nc2cccc(-c3cn4cccnc4n3)c2)c1, Cc1cc(C)cc(NC(c2nnc(-c3cccc(F)c3)o2)c2ccc(F)cc2Cl)c1 (configuration not stated), Cn1nnnc1SCCCNCc1cccc(OCc2ccc(Cl)cc2)c1, COCCn1c(CCC(=O)Nc2cc(C)ccc2C)nc2cccnc21, O=C(CSc1oc(-c2ccccc2)nc1S(=O)(=O)c1ccc(Br)cc1)NC1CCCCC1, COc1ccccc1CNC(=O)CCCCn1c(=O)c2ccccc2n(CC(=O)Nc2cc(Cl)ccc2C)c1=O, COc1cccc(CNC(=O)Cc2csc3nc(-c4ccccc4)cn23)c1, Cn1c(COc2ccccc2C(C)(C)C)nc2ccccc21, Cc1ccc(CNC(=O)CSc2c(C)cnc3c2c(=O)n(C)c(=O)n3C)cc1, Cc1ccc(CN2CCC(CNC(=O)c3cnn(-c4ccc(C)cc4)c3C3CCN(C(=O)OC(C)(C)C)CC3)CC2)cc1, CSc1nc(=O)c2c(n1C)NC(=O)CC2c1ccccc1OC(C)C (configuration not stated), COc1ccc(-c2c(C)c3ccc(O)c(CN4CCCC4)c3oc2=O)cc1OC, COc1ccccc1NC(=O)c1oc2ccccc2c1NC(=O)COc1ccccc1OC, CC(=O)N1CCc2cc(S(=O)(=O)NC(Cc3ccccc3)C(=O)NCc3ccc(C)cc3)ccc21 (configuration not stated), O=C1Cc2cc(S(=O)(=O)Nc3ccc(OC(F)(F)F)cc3)cc3c2N1CCC3, CC1CCCN(c2nc3c(S(=O)(=O)c4ccc(C(C)C)cc4)nnn3c3ccsc23)C1 (configuration not stated), Cc1ccc(CSc2nc3ccsc3c(=O)n2CCC(C)C)cc1, CCOc1ccccc1CNC(=O)C1CCCN(S(=O)(=O)c2ccc3c(ccn3C)c2)C1 (configuration not stated), Cc1ccc2c(=O)cc(C(=O)Nc3sc4c(c3C(=O)NCc3cccnc3)CCCC4)oc2c1, COc1ccc(C(=O)Nc2ccc3nc(N4CCCCC4)cc(C)c3c2)cc1OC, COC(=O)CC1Oc2ccccc2-n2cc(-c3ccccc3)nc21 (configuration not stated), CCOC(=O)c1cc(-c2ccc(OC)c(S(=O)(=O)Nc3ccc(OC)cc3OC)c2)on1, Cc1cccc(NC(=O)c2ccc3nc(C(C)C)oc3c2)c1C, COc1ccc(Cl)cc1-n1c(CCC(=O)O)ccc1-c1ccc(C)cc1, O=C(Nc1ccccc1F)C(c1ccccc1)N1Cc2ccccc2C1=O (configuration not stated), Cc1ccc(-c2cc(N)n(Cc3cccc(Cl)c3)n2)cc1, Cc1nc(SCC(=O)N2CCN(c3ccccc3)CC2)[nH]c(=O)c1C, Cc1ccc(C)c(N2CCN(C(=O)C3CCC(CNS(=O)(=O)c4cccs4)CC3)CC2)c1 (configuration not stated), CCOc1ccc(CNCCSc2nnnn2C)cc1, NS(=O)(=O)c1ccc(NC(=O)C(=O)Nc2ccc3nc4n(c(=O)c3c2)CCCCC4)cc1, CCc1ccc(-n2nnc(-c3nc(-c4ccccc4)no3)c2C)cc1, COc1cccc(CNc2nccn(-c3ccc(OC)c(OC)c3)c2=O)c1, COc1ccc(NC(=O)CSc2nc3ccccc3[nH]2)cc1, CC(C)c1ccc(NC(=O)C2CCN(c3nc(-c4ccc(C(C)C)cc4)no3)CC2)cc1, CCOc1cccc2cc(-c3cn4c(n3)sc3cc(C)ccc34)c(=O)oc12, CCc1cc2c(cc3c(=O)n(CC(=O)NCc4cccc(Cl)c4)nc(CC)n32)s1, Cc1cc(C)cc(NS(=O)(=O)c2cc3c(cc2C)NC(=O)CO3)c1, Cc1[nH]c2ccccc2c1C(c1ccccc1)c1cccs1 (configuration not stated), CCOC(=O)c1c(C)[nH]c(C)c1S(=O)(=O)N1CCC(C(=O)Nc2ccc(C)c(Cl)c2)CC1, Cc1csc2nc(COc3ccc(NC(=O)COc4ccccc4)cc3)cc(=O)n12, COc1ccc(OC)c(CNC(=O)c2c3c(nc4ccccc24)C(=O)N(C2CCCCC2)C3)c1, Cc1ccc(NC(=O)CN2C(=O)C(c3ccc(F)cc3)=NC23CCCCCC3)c(C)c1, CCOc1ccc(C(=O)Nc2ccc3nc4c(c(Nc5ccccc5OC)c3c2)CCCC4)cc1, CCc1ccc(S(=O)(=O)c2nnn3c2nc(N2CCN(CC)CC2)c2sccc23)cc1, O=C(c1ccccc1F)N1CCC(c2nc3c(nnn3Cc3cccc(F)c3)c(=O)[nH]2)CC1, Cc1cc(=O)c2cc(C(=O)Nc3cccc(C)c3C)ccc2[nH]1, O=C(Nc1nnc(S(=O)(=O)N2CCOCC2)s1)c1cccc(Br)c1, COc1cccc(-c2nnc(SCC(=O)N3CCC(C)CC3)o2)c1, COc1ccc2c(C)c(CCC(=O)NCc3ccc(OC)c(OC)c3)c(=O)oc2c1, O=C(Cn1cc(SCc2cccc(Cl)c2)c2ccccc21)N1CCCCC1, COc1ccc(-c2cn3c(n2)sc2cc(C(=O)Nc4ccccc4F)ccc23)cc1, COc1cc(OC)c(OC)cc1/C=C/c1nc2ccccc2c(=O)n1-c1ccc(Br)c(C)c1, CCOC(=O)c1c(S(=O)(=O)N2CCCC(C(=O)NCc3ccc(F)cc3)C2)c(C)n(CC)c1C (configuration not stated), COc1ccc(CCNC(=O)CCCCn2c(=O)c3ccccc3n(Cc3ccccc3C)c2=O)cc1OC, CCOc1ccc(S(=O)(=O)c2cn(Cc3ccccc3)c3ccc(OCC)cc3c2=O)cc1, COc1ccc(NC(=O)CSc2nccn2C2CCCC2)cc1OC, Cc1ccc(-c2cnc(C3CC3)o2)cc1S(=O)(=O)Nc1cccc(C)c1C, COc1ccc(S(=O)(=O)NCC(c2ccco2)N2CCOCC2)cc1 (configuration not stated), CCOC(=O)c1c(NC(C)=O)c2c3c(sc2n1Cc1c(C)cc(C)cc1C)CCCC3, COc1ccc(-c2[nH]c3c(c2-c2c(-n4cccc4)n(C)c(=O)n(C)c2=O)c(=O)n(C)c(=O)n3C)cc1, CC(C)c1ccc(NC(=O)Cn2nnc(C(=O)NCCc3ccccc3)c2N)cc1, CCn1c(=O)cc(OCC(=O)Nc2cc(Cl)c(OC)cc2OC)c2ccccc21, CCc1ccc(NC(=O)Cn2c(=O)n(CCC(=O)NCc3ccc4c(c3)OCO4)c(=O)c3ccccc32)cc1, Cc1cc(C)cc(NC(=O)CSc2nc3nccnc3c(=O)n2CCc2c[nH]c3ccccc23)c1, Cc1c(NC(=O)Cc2ccccc2)cccc1-c1nc2cccnc2s1, COc1ccc(S(=O)(=O)NCC(c2ccc(N(C)C)cc2)N2CCCC2)cc1 (configuration not stated), COc1ccc(N2CCN(S(=O)(=O)CCNC(=O)C(c3ccccc3)c3ccccc3)CC2)cc1, N#C/C(=C\c1cccc(F)c1)c1nc(-c2cc3c(ccc4ccccc43)oc2=O)cs1, CCn1c2ccccc2c2nnc(N3CCN(c4cc(C)ccc4C)CC3)nc21, CCOc1ccc(OCC)c(NC(=O)c2c(C)nn(-c3ccccc3)c2-n2cccc2)c1
